# Results filed as inconclusive are left out. Where a call stands in place of a potency, no number is given. Calls of active or inactive are those of the source. The call rests on the fitted dose curve; in most records, active means well fitted curve in the direction sought with a large enough effect in the repeat runs; inconclusive means weak or mixed curves; inactive means no such curve, though single readings can be large; an effect the other way counts as inactive or inconclusive.
# Test: A CellTox Green Cytotoxicity Assay to monitor cytotoxicity in HEK293 cells - 40 hour (AID 1224871); further: nearly all actives have a fitted effect of over 45% in size
# Conditions: CellTox Green fluorescence; series mostly up to 76.8 µM
# Method in brief: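 HEK293 cells premixed with CellTox Green dye were seeded at 600 cells/well and left 5 h at 37 C/5% CO2 before pin transfer of 23 nL compound in DMSO. Fluorescence from dye bound to dead-cell DNA was read during 40 h treatment.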
# Potency means the concentration at half of the fitted maximal effect.
row,SMILES,Potency
1,CO/N=C1\CN(c2nc3c(cc2F)c(=O)c(C(=O)O)cn3C2CC2)CC1CN (stereo not drawn),inactive
2,c1cnc2c(n1)CCCC2,43.6 µM (active)
3,CCCCCC=CCC=CCCCCCCCC(=O)OCC,inactive
4,CC(C)=CC=O,inactive
5,CC(C)c1nnc2ccc(-c3ocnc3-c3cc(F)ccc3F)cn12,inactive
6,Cc1cc2nc3ccc(=[N+](C)C)cc-3sc2cc1N,inactive
7,O=C(/C=C/c1ccccc1)OCCCc1ccccc1,inactive
8,OCCSc1ccccc1,inactive
9,C=CC(C)(O)CCCC(C)CCCC(C)CCCC(C)C (stereo not drawn),inactive
10,COC(=O)[C@@H]1CC2=CC(=O)CC[C@]2(C)[C@@]23O[C@@H]2C[C@@]2(C)[C@@H](CC[C@@]24CCC(=O)O4)[C@H]13,inactive
11,CCCCOC(=O)CCS,inactive
12,CCC(C)=O,inactive
13,N#C[C@@H]1C[C@@H]2C[C@@H]2N1C(=O)[C@@H](N)C12CC3CC(CC(O)(C3)C1)C2,inactive
14,CCN(Cc1cccc(S(=O)(=O)O)c1)c1ccc(C(=C2C=CC(=[N+](CC)Cc3cccc(S(=O)(=O)[O-])c3)C=C2)c2ccccc2)cc1,inactive

# Test: qHTS RealTime-Glo MT Cell Viability Assay in HEK293 cells - 16 hour (AID 1224872); further: nearly all actives have a fitted effect of over 50% in size
# Conditions: RealTime-Glo luminescence; series mostly up to 76.8 µM
# Method in brief: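 Nonlytic real-time viability readout: viable cells convert prosubstrate to NanoLuc substrate, giving luminescence proportional to live cell number. HEK293, 600 cells/well, compound added after 5 h, continuous culture at 37 C.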
row,SMILES,Potency
1,Cc1cc(OI)c(C(C)C)cc1-c1cc(C(C)C)c(OI)cc1C,inactive
2,C[N+](C)(C)CCOC(N)=O,inactive
3,CC(C)(O)c1ccccc1CC[C@@H](SCC1(CC(=O)O)CC1)c1cccc(/C=C/c2ccc3ccc(Cl)cc3n2)c1,inactive
4,CCCCC(CC)CNCC(CC)CCCC (stereo not drawn),inactive
5,COCCOC,0.932 µM (active)
6,CC(=O)Nc1ccccc1C,inactive
7,C/C=C(\C)C(=O)OCCC(C)CCC=C(C)C (stereo not drawn),inactive
8,CCCCCCCC/C=C\CCCCCCCC(=O)OC(CO)CO,inactive
9,CCn1nc(C)c2c1C(=O)NCC(c1ccc(O)cc1)=N2,inactive
10,Cc1ccnc2ccccc12,inactive
11,CCn1cc(C(=O)O)c(=O)c2cc(F)c(N3CCNCC3)nc21,inactive
12,Brc1cc(-c2ccc(Br)c(Br)c2Br)cc(Br)c1Br,inactive
13,CCC1(C)CC(=O)NC1=O (stereo not drawn),inactive
14,O=S(=O)(c1ccccc1)c1ccc(Cl)cc1,inactive
15,O=C(O)c1c(O)c(-c2ccccc2)nc2ccccc12,inactive
16,CC(C)(C)C(=O)O,inactive
17,CCOC(=O)OCC,inactive
18,CN1Cc2cc(C(=O)N3CCC(C4CCNCC4)CC3)ccc2N[C@@H](CC(=O)O)C1=O,inactive
19,OC(CCCN1CCCCC1)(c1ccccc1)c1ccccc1,inactive
20,CCN(CC)CCNC(=O)c1ccc(NC(C)=O)cc1,inactive

row,SMILES,Potency
1,CC(C)CCCCCOC(=O)CCCCC(=O)OCCCCCC(C)C,inactive
2,O=C(CS)OCCOC(=O)CS,inactive
3,CCCCCCCCCOC(C)=O,inactive
4,O=C(O)Cc1ccc(-c2ccccc2)cc1,inactive
5,CC(=O)Nc1ccc(N)cc1,inactive
6,CO/N=C1\CN(c2nc3c(cc2F)c(=O)c(C(=O)O)cn3C2CC2)CC1CN (stereo not drawn),inactive
7,c1cnc2c(n1)CCCC2,inactive
8,CCCCCC=CCC=CCCCCCCCC(=O)OCC,inactive
9,CC(C)=CC=O,inactive
10,CC(C)c1nnc2ccc(-c3ocnc3-c3cc(F)ccc3F)cn12,17.4 µM (active)
11,Cc1cc2nc3ccc(=[N+](C)C)cc-3sc2cc1N,2.13 µM (active)
12,O=C(/C=C/c1ccccc1)OCCCc1ccccc1,inactive
13,OCCSc1ccccc1,inactive
14,C=CC(C)(O)CCCC(C)CCCC(C)CCCC(C)C (stereo not drawn),inactive
15,COC(=O)[C@@H]1CC2=CC(=O)CC[C@]2(C)[C@@]23O[C@@H]2C[C@@]2(C)[C@@H](CC[C@@]24CCC(=O)O4)[C@H]13,inactive
16,CCCCOC(=O)CCS,inactive
17,CCC(C)=O,inactive
18,N#C[C@@H]1C[C@@H]2C[C@@H]2N1C(=O)[C@@H](N)C12CC3CC(CC(O)(C3)C1)C2,inactive
19,CCN(Cc1cccc(S(=O)(=O)O)c1)c1ccc(C(=C2C=CC(=[N+](CC)Cc3cccc(S(=O)(=O)[O-])c3)C=C2)c2ccccc2)cc1,inactive

# — PubChem BioAssay (Tox21)
